Assay outcomes from PubChem BioAssay.
MIN6 prolif-1: inducers of MIN6 beta-cell proliferation, primary screen, ATP luminescence, uHTS; MIN6 cells proliferation, ATPlite luminescence, 48 h; cells starved in 0.2% serum; 100% = growth in 10% serum; proliferation, % at 10 µM; 330,000 compounds, 0.29% hits;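 active means compounds whose signal lies at least 3.5 SD above the mean of all wells on their plate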
hiPSC survival: enhancers of single-cell hiPSC survival, primary screen, ATPlite luminescence; 100% = ROCK inhibitor wells, 0% = DMSO; survival enhancement, % at 20 µM; 360,000 compounds, 0.044% hits; AID 602274, 2012; in the data active means survival enhancement above about 18%;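 further: cells exposed to compounds for 16 hours before the ATP read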
TAG inh: inhibitors of triacylglycerol accumulation, primary screen, cell-based, uHTS, fluorescence, H9c2; H9c2 cells, Nile Red lipid (TAG) fluorescence; cells loaded with 200 µM oleic acid; inhibition, % at 12.5 µM; 230,000 compounds, 0.66% hits;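 active means pattern-corrected inhibition of lipid staining of at least 50% with the nuclear-stain viability signal not falling by more than 50%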
MIN6 prolif-2: inducers of beta-cell proliferation in MIN6, confirmation, MIN6 cells, mouse; shares compounds with MIN6 prolif-1; ATPlite luminescence, 48 h; cells kept in 0.2% serum; scaled between 0.2% and 10% serum; proliferation increase, % at 50 µM; 920 tested, under 10 active; AID 463095, 2010;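 active means proliferation increase above 40% at any of the four tested concentrations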
Of the large screens only hits and unclear results are named; the others gave an inactive call (follow-up assays come after a bar, where shown). In the library only some 0.71% were active in any assay of this set; here they are far more common.

O=C(c1ccc(F)cc1)N1CCCC(C(=O)N2CCc3ccccc3C2)C1 (stereo unspecified)	none
CCCCC(OC(=O)CN1C(=O)COc2ccccc21)C(=O)NC1CCCCC1 (stereo unspecified)	MIN6 prolif-1 11 (no result: TAG inh) | MIN6 prolif-2 inactive
Cc1ccc(C2(SCC(N)C(=O)O)c3ccccc3-c3ccccc32)cc1 (stereo unspecified)	none (no result: MIN6 prolif-1)
CCOc1ccccc1Nc1cc2n(c(=O)n1)CCc1cc(OC)c(OC)cc1-2	MIN6 prolif-1 12 (no result: TAG inh) | MIN6 prolif-2 inactive
CC1(C)Cc2c(C#N)c(NC3CCCCC3)nc(-c3ccco3)c2CO1	none (no result: TAG inh)
COc1ccc(C2=Nn3c(nnc3-c3ccncc3)SC2)cc1	MIN6 prolif-1 14 | MIN6 prolif-2 inactive
CCC(CO)Nc1ccn2nc(-c3cccs3)cc2n1 (stereo unspecified)	none (no result: MIN6 prolif-1)
Cc1cnc(C(=O)OCC(=O)Nc2cc(-c3ccccc3)nn2-c2ccccc2)cn1	MIN6 prolif-1 11 | MIN6 prolif-2 inactive
C/C(=N\Nc1ncc(Cl)cc1Cl)c1ccc(C#N)cc1	none
CCOc1ccccc1-n1c(SCC(=O)N2CCCc3ccccc32)nnc1-c1cccnc1	MIN6 prolif-1 6.6 (no result: TAG inh) | MIN6 prolif-2 inactive
COc1cccc(-c2oc3c(c2-c2ccc(OC)nc2)C(O)CCC3)c1 (stereo unspecified)	none (no result: MIN6 prolif-1, TAG inh)
COc1ccccc1NC(=O)CSc1c2c(nc3ccccc13)CCC2	MIN6 prolif-1 8.4 (no result: TAG inh) | MIN6 prolif-2 inactive
O=C1OCCC1=COCCCCCCOC=C1CCOC1=O	none (no result: MIN6 prolif-1)
CC(C)=CCC[C@H](C)C[C@@H]1Cc2[nH][nH]c(=O)c2[C@@H](c2ccc(F)cc2)O1	none (no result: MIN6 prolif-1, TAG inh)
CCOC(=O)c1cnc(-n2nc(C)cc2C)nc1Oc1ccccc1F	MIN6 prolif-1 7.8 | MIN6 prolif-2 inactive
Cc1cccc2sc(N(CCCN(C)C)C(=O)c3ccc(S(=O)(=O)N4CCc5ccccc5C4)cc3)nc12	none
Cc1cc2[nH]c3c4ccccc4nc(C)c3c2cc1C	none (no result: MIN6 prolif-1)
Cc1cnc(C(=O)OC(C(=O)Nc2cc(C(F)(F)F)ccc2Cl)c2ccccc2)cn1 (stereo unspecified)	none
COCCNC(=O)C1(C)CCCN(Cc2ccc(Oc3ccccc3)cc2)C1 (stereo unspecified)	none (no result: MIN6 prolif-1)
NC(Cc1ccccc1)c1csc(Nc2nccc(C(F)(F)F)n2)n1 (stereo unspecified)	none (no result: MIN6 prolif-1)
O=C(CSc1ccc2nnc(CCNC(=O)c3ccccc3)n2n1)NC1CCCC1	none
Cn1nc(C(C)(C)C)cc1N1C(=O)CCC1(C)C(=O)Nc1ccc2c(c1)OCCO2 (stereo unspecified)	none (no result: MIN6 prolif-1, TAG inh)
C/C(=N/Nc1ncc(C(F)(F)F)cc1Cl)c1ccncc1	MIN6 prolif-1 7.8 (no result: TAG inh) | MIN6 prolif-2 inactive
O=C(c1cccc([N+](=O)[O-])c1)N1CCCC(C(=O)N2CCc3ccccc3C2)C1 (stereo unspecified)	MIN6 prolif-1 6.0 (no result: TAG inh) | MIN6 prolif-2 inactive
Cc1cccc(C)c1OCC(=O)Nn1c(COc2ccccc2)nc2ccccc2c1=O	MIN6 prolif-1 19 (no result: TAG inh) | MIN6 prolif-2 inactive
Cc1ccc(C(=O)OCc2cc(=O)n3c(C)csc3n2)s1	none
CCC(C)(C)C1CCC2(CC1)NC(=O)N(CC(=O)NCCOc1ccccc1)C2=O (stereo unspecified)	none
Cc1nc(N2CCCCC2)c2sc(=S)n(C)c2n1	MIN6 prolif-1 8.9 (no result: TAG inh) | MIN6 prolif-2 inactive
c1ccc(-c2nc(N3CCCCCC3)c3ccccc3n2)nc1	none
CC(O)CNc1cc(N)c([N+](=O)[O-])cc1[N+](=O)[O-] (stereo unspecified)	MIN6 prolif-1 0.0 (no result: TAG inh) | MIN6 prolif-2 inactive
Cc1ccc(C(=O)OCC(=O)Nc2sccc2C(N)=O)cc1NC(=O)c1ccco1	MIN6 prolif-1 6.1 | MIN6 prolif-2 inactive
COCCNc1nc(-c2ccccc2F)c2sc(-c3ccccc3)cc2n1	none (no result: MIN6 prolif-1)
O=C1c2ccccc2C(c2nnnn2-c2ccc3c(c2)OCCO3)N1C1CC1 (stereo unspecified)	none (no result: MIN6 prolif-1, TAG inh)
CC(C)NC(=O)Nc1nnc([C@@H]2C[C@H](O)[C@@H](CO)O2)s1	none (no result: MIN6 prolif-1)
Cc1cc(C)c2c(c1)/C(=N/NC(=O)c1cc(C)oc1C)CCC2	MIN6 prolif-1 0.0 (no result: TAG inh) | MIN6 prolif-2 inactive
COc1ccc(OCCN2CCC(C(=O)NC(c3ccc(Cl)cc3)c3ncccc3C)CC2)cc1 (stereo unspecified)	none (no result: MIN6 prolif-1)
CCOC(=O)c1oc2ccccc2c1NC(=O)COc1cccc(OC)c1	none (no result: TAG inh)
Cc1cc(Cl)ccc1NC(=S)N1CCN(Cc2ccc3c(c2)OCO3)CC1	none
COc1cc(C(=O)OCC(=O)NC2CCCCCC2)ccc1OCC(C)C	MIN6 prolif-1 11 | MIN6 prolif-2 inactive
Nc1nc(Nc2ccccc2)sc1C(=O)c1ccccc1	none
COC(=O)N/N=C/c1cc(N=Nc2ccccc2Cl)ccc1O	none
O=C(O)Cc1cn(Cc2ccc(F)cc2)c2ccccc12	MIN6 prolif-1 7.4 | MIN6 prolif-2 inactive
CCCn1c(-c2nonc2N)nc2ccccc21	MIN6 prolif-1 9.0 | MIN6 prolif-2 inactive
COc1ccc(CN(Cc2ccc(C(=O)O)cc2)C(=S)Nc2cccc(C)c2)cc1OC	none
Cc1ccc(C(=O)NCCc2nnc3ccc(SCC(=O)Nc4nnc(C)s4)nn23)cc1	none (no result: MIN6 prolif-1)
COc1cccc(/C=N/Nc2nc3ccccc3[nH]2)c1OC	none
C[C@H]1CN([C@@H](C)CO)C(=O)c2cc(C#CC3CCCC3)cnc2O[C@H]1CN(C)C(=O)Cc1ccccn1	none (no result: MIN6 prolif-1)
CCCNC(=O)C1(C)CCN(CCOc2ccc(Cl)cc2)C1 (stereo unspecified)	none (no result: MIN6 prolif-1)
Cc1cccc(N2CCN(C(=O)c3[nH]c(C(F)(F)F)nc3-c3ccccc3)CC2)c1C	none (no result: MIN6 prolif-1, TAG inh)
O=C1NC[C@H](CCCCN2CCN(Cc3ccccc3)C(=O)C2=O)N(Cc2ccccc2)C1=O	none (no result: MIN6 prolif-1, TAG inh)
COCc1cn(CC(=O)c2sc(NC(=O)C(C)(C)C)nc2C)nn1	none (no result: MIN6 prolif-1, TAG inh)
O=C(CCl)N(c1ccc(Cl)cc1)c1c[nH]c2ccccc12	none (no result: TAG inh)
Fc1ccccc1NC(=S)N1CCN(Cc2ccc3c(c2)OCO3)CC1	MIN6 prolif-1 7.4 | MIN6 prolif-2 inactive
CN(c1ncnc(N)c1[N+](=O)[O-])C1CCCCC1	MIN6 prolif-1 25 (no result: TAG inh) | MIN6 prolif-2 inactive
Cc1[nH]nc2ncc(C(=O)c3ccccc3O)cc12	MIN6 prolif-1 12 | MIN6 prolif-2 inactive
COc1ccccc1NC(=O)CCCN1C(=O)C(c2ccccc2)Oc2cccnc21 (stereo unspecified)	MIN6 prolif-1 13 (no result: TAG inh) | MIN6 prolif-2 inactive
O=C(Nc1cccc(NC(=O)c2ccc(Br)o2)n1)c1ccc(Br)o1	none (no result: TAG inh)
CSc1nc(Oc2ccc(F)cc2)c2ccccc2n1	none (no result: TAG inh)
COc1ccc(-c2nn3c(C4CCCCC4)nnc3s2)cc1OC	MIN6 prolif-1 9.1 (no result: TAG inh) | MIN6 prolif-2 inactive
Cc1nc(NC(=O)c2ccc(Br)o2)ccc1Br	MIN6 prolif-1 11 (no result: TAG inh) | MIN6 prolif-2 inactive
CC1CCN(S(=O)(=O)c2cc(C(=O)N3CCN(c4ccccc4)CC3)ccc2Br)CC1	none (no result: MIN6 prolif-1)
Cc1nc(N(C)C)c2sc(=S)n(Cc3ccccc3)c2n1	none
O=C(NCc1cccc(Cl)c1)c1ccc(-n2cncn2)c2ccoc12	none (no result: MIN6 prolif-1)
CCOC(=O)C1=C[C@@H](C2CCCCC2)N(S(=O)(=O)c2ccc([N+](=O)[O-])cc2)[C@H]1c1ccccc1	none (no result: MIN6 prolif-1, TAG inh)
COc1ccc(Oc2nc(-c3ccccn3)ncc2OC)cc1	none
C#CCOCCOCCOCCNc1nc(N2CCN(C(=O)CCCCCCCCCCNC(=O)[C@H](CCCCN)n3cc(CCO)nn3)CC2)nc(N2CCN(C(=O)CCCCCCCCCCNC(=O)[C@H](CCCN=C(N)N)n3cc(C[C@@H](C)CC)nn3)CC2)n1	none
